# Measurements reported in PubChem BioAssay.
# The source made the active and inactive calls.
# Columns and labels:
# [1] = system: Plasmodium falciparum Sir2 (PF13_0152, Sir2A); test: pfSir2 binders on small-molecule microarrays, primary screen, biochemical, small-molecule microarray, 635 nm fluorescence (AID 1098); details: small-molecule microarray binding, fluorescence 635 nm; higher = more signal;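 also: score merges spot fluorescence intensity with its signal-to-noise ratio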
# [2] = small-molecule microarray binders of probe aDKK1, primary screen, biochemical, biotinylated probe, 635/667 nm fluorescence (AID 1099); details: higher = more signal;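 also: score merges 667nm spot fluorescence with signal to noise across triplicate slides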
# [3] = small-molecule microarray binders of probe aCHRDL2, primary screen, biochemical, biotinylated probe, 635/667 nm fluorescence (AID 1100); details: higher = more signal
# [4] = splicing luciferase reporter signal modulators, primary screen, spliceosome inhibition project, cell-based, HEK293, splice +/- reporter (AID 1101); details: luminescence, 24 h, higher = more signal, called active from +8 up or from −8 down;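 also: HEK293 cells carrying a splicing-competent luciferase reporter gene; test concentration not given here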
# [5] = target: Fibroblast growth factor 10 (Homo sapiens) (UniProt O15520); test: FGF10 binders on small-molecule microarrays, primary screen, biochemical, small-molecule microarray, 635 nm fluorescence (AID 1102); details: FGF10 binding, fluorescence 635 nm, higher = more signal
# Sequence of Fibroblast growth factor 10 (Homo sapiens) (O15520 whole entry, looked up): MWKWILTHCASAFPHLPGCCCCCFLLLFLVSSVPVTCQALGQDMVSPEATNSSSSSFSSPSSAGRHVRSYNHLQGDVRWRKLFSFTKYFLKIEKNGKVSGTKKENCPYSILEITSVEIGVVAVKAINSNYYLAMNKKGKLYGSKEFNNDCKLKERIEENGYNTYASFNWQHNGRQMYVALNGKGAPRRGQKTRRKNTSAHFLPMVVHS
# [6] = system: glycogen synthase kinase-3 (GSK3A per assay name; protocol says GSK3B); test: GSK3 binders on small-molecule microarrays, primary screen, biochemical, small-molecule microarray, 635 nm fluorescence, GSK3A (AID 1103); details: small-molecule microarray binding, fluorescence 635 nm; higher = more signal; also: the record names both GSK3A and GSK3B
# [7] = target: Epidermal growth factor receptor (Homo sapiens) (UniProt P00533); test: EGFR binders on small-molecule microarrays, primary screen, biochemical, small-molecule microarray, 635 nm fluorescence (AID 1104); details: EGFR binding, higher = more signal;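 also: score merges 667 nm emission intensity with spot signal to noise over triplicate slides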
# Sequence of Epidermal growth factor receptor (Homo sapiens) (P00533 whole entry, looked up): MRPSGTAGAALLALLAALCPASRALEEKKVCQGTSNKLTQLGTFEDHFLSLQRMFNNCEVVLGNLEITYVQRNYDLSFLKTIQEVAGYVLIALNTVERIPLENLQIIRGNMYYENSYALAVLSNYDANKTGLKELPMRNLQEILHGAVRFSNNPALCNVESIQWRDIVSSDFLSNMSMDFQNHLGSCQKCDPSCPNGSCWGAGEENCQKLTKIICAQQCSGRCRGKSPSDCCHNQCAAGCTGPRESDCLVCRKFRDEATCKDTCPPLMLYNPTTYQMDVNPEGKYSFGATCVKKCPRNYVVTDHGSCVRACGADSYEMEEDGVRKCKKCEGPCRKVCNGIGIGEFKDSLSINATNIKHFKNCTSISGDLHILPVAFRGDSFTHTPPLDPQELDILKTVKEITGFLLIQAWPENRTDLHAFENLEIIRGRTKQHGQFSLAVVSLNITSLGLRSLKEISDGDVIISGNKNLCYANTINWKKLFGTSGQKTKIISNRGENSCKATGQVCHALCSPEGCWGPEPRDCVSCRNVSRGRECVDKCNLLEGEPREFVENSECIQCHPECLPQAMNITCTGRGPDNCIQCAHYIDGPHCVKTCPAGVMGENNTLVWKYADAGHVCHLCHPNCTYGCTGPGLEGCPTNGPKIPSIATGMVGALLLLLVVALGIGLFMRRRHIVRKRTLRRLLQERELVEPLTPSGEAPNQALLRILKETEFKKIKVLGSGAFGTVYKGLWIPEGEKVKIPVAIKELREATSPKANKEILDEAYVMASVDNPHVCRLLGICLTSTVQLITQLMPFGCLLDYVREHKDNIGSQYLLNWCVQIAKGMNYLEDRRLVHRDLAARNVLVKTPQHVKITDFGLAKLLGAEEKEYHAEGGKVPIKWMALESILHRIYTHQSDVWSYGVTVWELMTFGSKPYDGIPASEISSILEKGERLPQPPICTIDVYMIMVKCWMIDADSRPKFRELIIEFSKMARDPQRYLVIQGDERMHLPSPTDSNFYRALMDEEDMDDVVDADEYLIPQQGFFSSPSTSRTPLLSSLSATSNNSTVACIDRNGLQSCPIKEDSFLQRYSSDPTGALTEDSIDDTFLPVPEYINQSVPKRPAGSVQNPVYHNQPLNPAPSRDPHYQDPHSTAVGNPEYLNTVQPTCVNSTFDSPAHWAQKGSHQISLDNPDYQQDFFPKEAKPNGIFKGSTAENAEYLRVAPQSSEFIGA
# [8] = target: Follistatin-related protein 3 (Homo sapiens) (UniProt O95633); test: FSTL3 binders on small-molecule microarrays, primary screen, biochemical, small-molecule microarray, 635 nm fluorescence (AID 1105); details: FSTL3 binding, higher = more signal;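 also: score merges emission near 667 nm and signal to noise per printed spot across three slides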
# Sequence of Follistatin-related protein 3 (Homo sapiens) (O95633 whole entry, looked up): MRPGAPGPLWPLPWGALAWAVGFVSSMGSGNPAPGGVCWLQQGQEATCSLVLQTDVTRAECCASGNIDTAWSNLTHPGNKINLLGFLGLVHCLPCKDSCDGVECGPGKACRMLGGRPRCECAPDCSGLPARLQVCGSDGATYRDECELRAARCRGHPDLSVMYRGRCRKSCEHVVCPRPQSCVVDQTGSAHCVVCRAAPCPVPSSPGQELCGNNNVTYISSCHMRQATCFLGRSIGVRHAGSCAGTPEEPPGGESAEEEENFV
# [9] = target: Dickkopf-related protein 1 (Homo sapiens) (UniProt O94907); test: DKK1 binders on small-molecule microarrays, primary screen, biochemical, small-molecule microarray, 635 nm fluorescence scan (AID 1106); details: DKK1 binding, higher = more signal;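 also: score merges emission near 667 nm with signal to noise over three replicate slides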
# Sequence of Dickkopf-related protein 1 (Homo sapiens) (O94907 whole entry, looked up): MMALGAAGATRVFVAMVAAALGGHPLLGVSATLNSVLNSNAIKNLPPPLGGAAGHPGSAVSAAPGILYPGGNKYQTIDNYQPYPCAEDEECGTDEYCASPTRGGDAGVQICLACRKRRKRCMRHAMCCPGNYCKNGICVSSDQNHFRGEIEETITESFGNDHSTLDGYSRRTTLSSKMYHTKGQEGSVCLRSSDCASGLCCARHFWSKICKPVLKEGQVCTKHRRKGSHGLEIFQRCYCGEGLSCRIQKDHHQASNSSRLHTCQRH
# [10] = system: Inhibin beta A chain (activin A); test: INHBA (activin A) binders on microarrays, primary screen, biochemical, small-molecule microarray, 635 nm fluorescence scan (AID 1107); details: small-molecule microarray binding, higher = more signal;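 also: mouse activin A protein probed at 4.33 µg/mL on printed slides; score merges bound-protein fluorescence near 667 nm with spot signal-to-noise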
# [11] = system: Human papillomavirus type 1a protein E7 (residues 44-93); test: HPV1a E7 fragment binders on microarrays, primary screen, biochemical, small-molecule microarray, residues 44-93, 635 nm fluorescence (AID 1108); details: small-molecule microarray binding, fluorescence 635 nm; higher = more signal;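 also: E7 fragment applied at 1 µg/mL in TBST for 1 h at 4 C; score combines spot fluorescence with its signal to noise ratio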
# [12] = modulators of HCV replicon luciferase signal, primary screen, HCV replication inhibitor project, Huh7 cells, luciferase reporter (AID 1109); details: 48 h, higher = more signal;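 also: huh7 hepatoma cells harbouring a luciferase neomycin HCV replicon reporter; luciferase luminescence as measure of HCV replicon replication; test concentration not given here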
# [13] = target: Left-right determination factor 2 (Homo sapiens) (UniProt O00292); test: LEFTY2 binders on small-molecule microarrays, primary screen, biochemical, small-molecule microarray, 635 nm fluorescence scan (AID 1110); details: LEFTY2 binding, higher = more signal
# Sequence of Left-right determination factor 2 (Homo sapiens) (O00292 whole entry, looked up): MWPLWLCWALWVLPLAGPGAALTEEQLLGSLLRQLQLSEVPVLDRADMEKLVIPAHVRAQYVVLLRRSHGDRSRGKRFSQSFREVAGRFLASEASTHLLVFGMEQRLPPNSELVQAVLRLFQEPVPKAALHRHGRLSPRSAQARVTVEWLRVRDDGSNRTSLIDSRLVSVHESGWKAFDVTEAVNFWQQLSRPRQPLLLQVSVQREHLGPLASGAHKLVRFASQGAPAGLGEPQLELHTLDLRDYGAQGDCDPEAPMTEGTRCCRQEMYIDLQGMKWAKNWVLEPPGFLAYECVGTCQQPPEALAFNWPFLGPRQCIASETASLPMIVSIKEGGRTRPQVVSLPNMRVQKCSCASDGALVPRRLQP
# [14] = target: Calmodulin-1 (Homo sapiens) (UniProt P0DP23); test: CALM1 binders on microarrays, EGTA buffer, profiling panel, biochemical, small-molecule microarray, Cy5-labelled CALM1 (AID 1111); details: Cy5-CALM1 binding fluorescence, higher = more signal;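 also: labelled calmodulin applied in Tris saline Tween buffer holding calcium plus EGTA and DTT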
# [15] = target: Calmodulin-1 (Homo sapiens) (UniProt P0DP23); test: calcium-bound CALM1 binders on microarrays, profiling panel, artefact control for SMM control-protein annotation, biochemical, small-molecule microarray, Cy5-labelled CALM1, plus calcium (AID 1112); details: Cy5-CALM1 binding fluorescence, higher = more signal;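 also: score merges spot fluorescence with signal to noise from triplicate slides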
# [16] = small-molecule microarray binders of probe aWnt5a, primary screen, biochemical, biotinylated probe, 635/667 nm fluorescence (AID 1113); details: higher = more signal;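 also: score merges 667 nm fluorescence intensity with signal-to-noise per printed feature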
# [17] = small-molecule microarray binders of probe aShh, primary screen, biochemical, biotinylated probe, 635/667 nm fluorescence (AID 1114); details: higher = more signal;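 also: probe is biotin-labelled aShh protein from a stem cell growth factor screen; measures binding of labelled protein to compounds printed on the slide; score merges feature fluorescence at 667 nm with signal-to-noise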
# [18] = small-molecule microarray binders of probe aNog, primary screen, biochemical, biotinylated probe, 635/667 nm fluorescence (AID 1115); details: higher = more signal;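 also: probe is biotinylated aNog protein used at 0.15 µg/mL for 1 h at 4 C; z-score combines 667 nm fluorescence of each spot with its signal to noise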
# [19] = target: Torsin-1A-interacting protein 1 (Homo sapiens) (UniProt Q5JTV8); test: LAP1 binders from COS7 cell lysate, primary screen, small-molecule microarray, 635/667 nm fluorescence (AID 1116); details: COS7-hLAP1 lysate binding, 635 nm fluorescence, higher = more signal
# Sequence of Torsin-1A-interacting protein 1 (Homo sapiens) (Q5JTV8 whole entry, looked up): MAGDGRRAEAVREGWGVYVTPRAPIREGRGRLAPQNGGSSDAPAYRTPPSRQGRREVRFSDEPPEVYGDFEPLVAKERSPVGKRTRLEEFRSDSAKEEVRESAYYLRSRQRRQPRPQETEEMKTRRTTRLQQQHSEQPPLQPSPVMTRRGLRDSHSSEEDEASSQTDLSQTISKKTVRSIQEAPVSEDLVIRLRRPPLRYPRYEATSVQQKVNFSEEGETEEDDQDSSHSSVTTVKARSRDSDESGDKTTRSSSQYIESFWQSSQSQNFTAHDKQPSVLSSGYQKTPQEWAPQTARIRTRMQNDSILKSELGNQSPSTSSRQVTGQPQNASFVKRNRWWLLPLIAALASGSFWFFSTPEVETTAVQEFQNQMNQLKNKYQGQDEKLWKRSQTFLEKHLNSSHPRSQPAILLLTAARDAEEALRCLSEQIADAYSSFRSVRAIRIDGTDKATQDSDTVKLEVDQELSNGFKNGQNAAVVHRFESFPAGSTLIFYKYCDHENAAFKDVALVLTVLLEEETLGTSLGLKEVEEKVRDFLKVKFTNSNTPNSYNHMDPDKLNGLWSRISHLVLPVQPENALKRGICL
# [20] = target: Alpha-bungarotoxin (Bungarus multicinctus) (UniProt P60615); test: alpha-bungarotoxin binders on microarray, profiling panel, artefact control for SMM control protein annotation, biochemical, small-molecule microarray, Alexa647 label, 635/667 nm fluorescence (AID 1117); details: alpha-BTX-A647 binding fluorescence, higher = more signal
# Sequence of Alpha-bungarotoxin (Bungarus multicinctus) (P60615 whole entry, looked up): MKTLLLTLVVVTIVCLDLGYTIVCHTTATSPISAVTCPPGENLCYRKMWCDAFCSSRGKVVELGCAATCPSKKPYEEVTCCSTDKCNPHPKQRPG
Compound,composite z-score [1],composite z-score [2],composite z-score [3],z-score [4],composite z-score [5],composite z-score [6],composite z-score [7],composite z-score [8],composite z-score [9],composite z-score [10],composite z-score [11],z-score [12],composite z-score [13],composite z-score [14],composite z-score [15],composite z-score [16],composite z-score [17],composite z-score [18],composite z-score [19],composite z-score [20]
CN(C)C(=O)[C@]1(CCS(=O)(=O)c2ccccc2)N=C(c2ccc(OCCCO)cc2)O[C@@H]1c1ccccc1N=[N+]=[N-],1.78,0.774,0.923,-2.08 (inactive),1.42,0.581,0.564,1.45,0.553,1.33,1.5,0.0131,0.814,1.79,0.291,0.119,0.254,1.9,2.28,1
CN1C(=O)C2C=CC(C(O)C#Cc3ccccc3)N(Nc3ccccc3)C2C1=O (stereo not given),1.58,0.932,0.891,1.24 (inactive),1.33,1.31,0.56,1.42,-0.184,0.926,1.45,0.234,0.302,1.18,0.533,0.0381,-0.0243,1.35,1.11,1.35
O=C1c2ccccc2[C@](Cc2ccccc2I)(C(=O)NCC(F)(F)F)[C@H](c2ccc(CO)cc2)N1C1CCCCC1,1.6,0.663,0.821,1.47 (inactive),1.04,0.884,0.109,0.66,-0.239,0.82,1.27,-1.21,0.133,1.53,0.486,-0.0405,0.0611,0.128,-0.229,1.51
CCC[C@@H]1C[C@@]1(CCC)[C@@H](NC(=O)OCc1ccccc1)c1ccc(-c2ccccc2)cc1,-1.27,-0.163,0.565,-3.43 (inactive),-0.933,-1.74,-1.1,-0.644,-0.496,1.47,-0.44,-1.5,-0.484,0.233,1.1,-0.0026,1.42,-0.304,-0.143,-0.899
O=C1O[C@@H](c2ccccc2)[C@@H](c2ccccc2)N2[C@@H](c3ccccc3OCCO)[C@]3(C(=O)Nc4ccc(C#CCCO)cc43)[C@@H](C(=O)N3CCCCCCC3)[C@H]12,2.19,3.2,1.87,-1.32 (inactive),1.71,1.45,2.05,1.78,2.69,2.05,1.51,-1.74,1.82,3.18,1.89,1.64,3.42,3.79,5.67,4.61
O=C1NC(=O)C2C1C=CC(C(O)c1ccco1)N2Nc1ccccn1 (stereo not given),0.76,-0.0191,0.0668,1.69 (inactive),0.32,0.03,0.217,-0.374,-0.172,1.01,-0.45,0.314,-0.111,-0.334,-0.0734,-0.2,0.111,-0.295,0.38,0.0104
CN1C(=O)C2C=CC(C(O)c3ccccn3)N(N(c3ccccc3)c3ccccc3)C2C1=O (stereo not given),1.44,-0.16,0.711,0.527 (inactive),0.62,0.19,0.22,0.273,-0.0644,0.79,-0.686,-0.276,-0.0321,0.0023,-0.0692,-0.0735,0.0684,0.427,1.07,0.451
CCCCC(O)C1C=CC2C(=O)N(c3ccccc3)C(=O)C2N1Nc1ccc(C(C)C)cc1 (stereo not given),0.562,-0.109,0.214,-0.479 (inactive),1.05,1.26,0.341,1.04,0.223,0.63,1.41,0.318,0.154,1.25,0.304,0.0974,0.0875,-0.503,-0.236,1.06
CC(C)Cc1ccc(CN2CC[C@@H](NC(=O)Nc3ccccc3)C2)cc1,1.06,-0.342,-0.358,2.68 (inactive),-0.62,-0.274,-0.301,-0.496,0.238,0.692,-0.709,-4.9,0.463,-0.433,0.0615,-0.0202,-0.221,-0.164,-0.311,0.166
CCOC(=O)C[C@H]1[C@H](OC(=O)c2ccccc2-c2ccccc2)[C@@H](NC(=O)c2ccc(-c3ccccc3)cc2)c2cc(OCCCO)ccc2N1C(=O)c1ccc2ccccc2n1,0.533,-0.293,-0.0904,0.224 (inactive),0.948,0.749,0.247,0.749,0.204,0.392,0.521,-1.24,0.465,0.105,-0.09,-0.0445,-0.0035,0.233,-0.0823,1.86
C=C(C(=O)CC[C@@H](OC(C)=O)c1ccc(CO)o1)C(C)C,-0.78,-0.418,-0.298,0.993 (inactive),0.826,0.482,-0.289,1.39,0.536,1.41,-0.306,-1.25,0.13,-0.299,-0.89,-0.1,0.213,0.149,1.73,0.844
